Test results published in PubChem BioAssay AID493170 (National Center for Advancing Translational Sciences (NCATS), 2011).
Inconclusive results are not listed. Unmarked numbers belong to inactive results. Active and inactive are the calls of the source. Calls follow the shape of the dose curve; as a rule, active = well fitted inhibition curve with a large enough effect; inconclusive = small, poorly fitted or top-dose-only effect, or effect the other way; inactive = flat fitted curve, though single readings scatter.

Target: Ubiquitin carboxyl-terminal hydrolase 2 (Homo sapiens) (UniProt O75604)
Assay: Ub-rhodamine 110 based assay for inhibitors Ubiquitin-specific Protease USP2a; also: nearly all actives have a fitted effect of over 50% in size
Conditions: USP2a Ub-rhodamine110 cleavage, fluorescence; series mostly up to 38.3 µM; activity change, negative = inhibition: at the top concentration
Summary of the method: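 Kinetic fluorescence (485/531 nm) read each minute over 7 min after adding Ub-Rhod110 (150 nM final) to USP2a (5 nM final). The enzyme had 30 min RT exposure to compounds beforehand in Tris pH 8.0 buffer with CaCl2, CHAPS and beta-ME.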
% is scaled to controls: 0 for no effect and ±100 for the full control effect; potency is read from the fitted curve at half-maximal effect.

Chain of Ubiquitin carboxyl-terminal hydrolase 2 (Homo sapiens) (O75604 whole entry, looked up): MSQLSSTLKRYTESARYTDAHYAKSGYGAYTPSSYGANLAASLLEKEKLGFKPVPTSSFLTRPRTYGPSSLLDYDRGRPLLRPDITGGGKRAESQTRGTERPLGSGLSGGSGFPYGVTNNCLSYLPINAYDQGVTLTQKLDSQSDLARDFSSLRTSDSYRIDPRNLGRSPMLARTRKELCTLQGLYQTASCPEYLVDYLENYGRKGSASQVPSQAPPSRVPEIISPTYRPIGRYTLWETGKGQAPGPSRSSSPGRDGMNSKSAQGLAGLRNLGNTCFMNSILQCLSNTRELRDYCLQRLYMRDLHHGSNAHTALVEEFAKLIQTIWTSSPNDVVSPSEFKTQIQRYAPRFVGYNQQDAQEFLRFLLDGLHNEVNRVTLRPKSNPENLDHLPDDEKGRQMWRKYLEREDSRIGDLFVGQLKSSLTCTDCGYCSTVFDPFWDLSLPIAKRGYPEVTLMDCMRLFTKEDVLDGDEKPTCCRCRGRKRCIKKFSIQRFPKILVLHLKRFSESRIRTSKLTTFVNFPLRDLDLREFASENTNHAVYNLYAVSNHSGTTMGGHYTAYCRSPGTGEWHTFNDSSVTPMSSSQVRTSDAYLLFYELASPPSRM

SMILES | activity change, negative = inhibition | Potency
Cc1nc2n(n1)CC(O)CS2 (centres undefined) | -3.3% | –
COC1=CCC2([N+](=O)[O-])CN(CCO)CC1([N+](=O)[O-])C2 (centres undefined) | 3.44% | –
Cc1cc(=O)n2[nH]c(-c3sccc3-n3c(C)ccc3C)cc2n1 | – | 10 µM (active)
CC1CCCC(NC(=O)C2N(CCCN3CCCC3)C(=O)C3C(C(=O)Nc4ccc(Cl)cc4)C4C=CC32O4)C1C (centres undefined) | -8.64% | –
Nc1ccccc1S(=O)(=O)NC1=NCCCCC1 | -5.26% | –
CCOc1ccc(S(=O)(=O)N(CC(=O)O)c2ccccc2)cc1 | 3.71% | –
O=C(c1ccccc1)N1CCN(C(=O)N2CCCCC2)CC1 | 0.808% | –
CC(NC(=O)COc1ccccc1-c1ccccc1)c1ccccc1 (centres undefined) | -12.3% | –
Cc1ccc(C)c(S(=O)(=O)c2c(N)n(/N=C/c3ccco3)c3nc4ccccc4nc23)c1 | -23.7% | –
CC1=NN(c2ccc(C(=O)O)cc2)C(=O)/C1=C\c1ccc(OC(=O)c2cccs2)cc1 | -21.7% | –
COC(=O)c1[nH]c2ccccc2c1NC(=O)CN1CCCc2ccccc21 | -15.7% | –
Nc1ccc2nc(-c3ccc(N)c(Cl)c3)[nH]c2c1 | -10.3% | –
Cn1c(C(=O)N2CCN(Cc3ccc4c(c3)OCO4)CC2)cc2sccc21 | 5.73% | –
O=C(O)CC1(CC(=O)Nc2ccc3ccccc3c2)CCCCC1 | -3.53% | –
COc1cc(C2C(C#N)=C(N)Oc3c2ccc2ccccc32)ccc1OCC(=O)Nc1cccc(C)c1 (centres undefined) | -14.7% | –
CCCC(=O)Nc1ccc(N2CCN(C(=O)c3cc4ccccc4o3)CC2)cc1 | -17.7% | –
Cc1ccc(NC(=O)CCC(=O)OC(C)C(=O)c2ccccc2)cc1 (centres undefined) | -5.77% | –
COc1ccc(CC(=O)c2ccccc2C(=O)O)cc1 | -1.46% | –
Cc1ccccc1C(=O)Nc1ccc2nc3n(c(=O)c2c1)CCC3 | -6.38% | –
CC1CCN(CC(O)COc2cccc(F)c2)CC1 (centres undefined) | -2.9% | –

SMILES | activity change, negative = inhibition | Potency
OCCN(Cc1ccccc1)c1ncnc2sccc12 | -13.2% | –
CC12CN3CC(C)(CN(C1)C3c1ccc(Cl)cc1Cl)C2O (centres undefined) | -1.96% | –
CNC(=O)NC(=O)CSc1ccc(NC(C)=O)cc1 | -6.69% | –
COc1ccc(OCC(=O)Nc2ccccc2OC)cc1 | 4.57% | –
O=C(COC(=O)c1ccc(F)c(S(=O)(=O)N2CCOCC2)c1)c1ccccc1 | -0.0271% | –
O=C1c2ccccc2CCC12N=NCC2c1ccc(Br)cc1 (centres undefined) | -8.46% | –
Cc1ccc(C(=O)N/C(=C/c2cccs2)C(=O)NCc2ccco2)cc1 | 2.38% | –
COc1cccc(/C=N/n2c(SC)nnc2-c2ccccc2)c1O | -15.9% | –
Cc1cc(SCC(=O)NC2CCCCC2)nc2ccccc12 | -5.9% | –
CCC(C)(C)n1nnnc1C(c1ccc(C)cc1)N1CCCC1 (centres undefined) | -8.02% | –
CCOC(=O)c1ccc(NC(=O)C2=C(C)Nc3nc(CCCO)nn3C2c2cccc(C)c2)cc1 (centres undefined) | 0.0256% | –
COc1ccc(S(=O)(=O)NCCSCc2ccco2)cc1OC | – | 10 µM (active)
CC(=O)COc1ccc2c(-c3ccccc3)cc(=O)oc2c1 | -12.9% | –
CCCn1c(N2CCN(Cc3cccc(C)c3)CC2)nc2c1c(=O)[nH]c(=O)n2C | -2% | –
Cc1ccccc1OCCn1nc(C(=O)O)c2ccccc2c1=O | -3.18% | –
Cc1ccc(-c2c(C)n([O-])c3c([n+]2=O)CCC3)o1 | -2.02% | –
COC(=O)c1c(N2C(=O)CCC2=O)sc2c1CCCC2 | -2.79% | –
CCOc1ccc(NC(=O)c2ccc(NC(=O)COC(=O)c3ccc(NC(=O)CC#N)cc3)cc2)cc1 | – | 3.98 µM (active)
C=CC[C@H](CC(=O)N(CCO)Cc1ccccc1)C(=O)N[C@H](C)COC(=O)[C@@H](CC=C)CC(=O)OC(C)(C)C | -0.111% | –
